# Compound activity (PubChem)
# Only some compounds are listed: those with a hit (about 3.5% of all), similar ones and a draw of the others.
# Tau FP inhib – blocks human tau fibril formation measured by polarization | AID 1468 | actives 0.39% (n = 280,000) | P10636 | K18 P301L tau heparin fibrillization, Alexa594 FP, 6 h | Potency, µM (titrated, usually from 57.7 µM), inactives show at the highest dose activity, negative = inhibition, usual class: inhibitors; also: nearly all actives have a fitted effect of over 55% in size
# Target sequence (P10636 561-689 P618L limits assumed): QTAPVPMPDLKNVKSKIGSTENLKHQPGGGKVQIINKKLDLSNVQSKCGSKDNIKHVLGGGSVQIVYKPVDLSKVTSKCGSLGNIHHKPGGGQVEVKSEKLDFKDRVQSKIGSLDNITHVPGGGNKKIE
#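 Heparin (20 uM) drove fibril formation of recombinant tau K18 P301L, 15 uM unlabeled with 0.24 uM Alexa 594 label, for 6 hr at 37 C in 100 mM sodium acetate pH 7. Fluorescence polarization (555/632 nm) read 1 hr after 30 uM ThT.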
# Tau ThT inhib – inhibitors of human tau fibril formation, thioflavin T binding; AID 1460; P10636; recombinant tau K18 P301L, heparin-induced fibrillization, ThT fluorescence; actives 2.1% (n = 270,000); Potency, µM (series often up to 57.4 µM), for inactives: top-dose activity, negative = inhibition, actives largely listed as inhibitors; also: nearly all actives have a fitted effect of over 55% in size
#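 Tau K18 P301L fragment (15 uM unlabeled plus 0.24 uM Alexa 594-labeled) in 100 mM sodium acetate pH 7 with compound, fibrillization induced by 20 uM heparin for 6 hr at 37 C. Thioflavin T (30 uM) added, fluorescence read after 1 hr (ex 450, em 510 nm).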
# JMJD2E inh – blocks human JMJD2E demethylase activity; B2RXH2; JMJD2E catalytic domain, FDH-coupled NADH fluorescence (FDH is formaldehyde dehydrogenase); Potency, µM (series often up to 57.1 µM), for the others: top-dose activity change, negative = inhibition, usual class: inhibitors; actives 1.6% (n = 230,000); active = well fitted inhibition curve with a large enough effect, not every such curve was filed as active; inconclusive = small, poorly fitted or top-dose-only effect, or another doubt; inactive = no such curve, though single readings can be large or run the other way;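 also: 0% = wells with enzyme and -100% = buffer wells without enzyme; nearly all actives have a fitted effect of over 50% in size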
# TRb SRC2 PPI – disrupts binding of human TR beta to SRC2; actives 0.065% (n = 280,000); Potency, µM (top dose mostly 106 µM), for inactives: at the highest dose activity change, negative = inhibition, usual class: inhibitors; P10828; AID 1469; TRbeta-SRC2 peptide binding, fluorescence polarization; receptor liganded with 1 µM T3;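 also: plate controls were bound peptide for no effect and peptide without receptor for full effect; nearly all actives have a fitted effect of over 50% in size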
# Target sequence (P10828 whole entry, looked up): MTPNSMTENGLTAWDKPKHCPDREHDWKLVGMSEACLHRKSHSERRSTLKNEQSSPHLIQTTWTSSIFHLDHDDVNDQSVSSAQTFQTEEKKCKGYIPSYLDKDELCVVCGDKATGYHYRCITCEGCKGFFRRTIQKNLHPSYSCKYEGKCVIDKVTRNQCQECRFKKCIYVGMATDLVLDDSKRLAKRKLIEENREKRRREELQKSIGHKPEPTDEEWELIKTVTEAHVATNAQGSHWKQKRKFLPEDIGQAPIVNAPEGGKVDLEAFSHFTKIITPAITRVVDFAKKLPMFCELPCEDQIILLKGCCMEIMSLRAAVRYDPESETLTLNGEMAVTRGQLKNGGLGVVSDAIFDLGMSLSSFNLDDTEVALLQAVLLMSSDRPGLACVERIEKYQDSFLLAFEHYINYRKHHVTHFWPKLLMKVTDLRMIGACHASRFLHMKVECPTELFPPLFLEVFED
#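 Assay buffer: 20 mM Tris-HCl, 100 mM NaCl, 10% glycerol, 1 mM EDTA, 0.01% NP-40, 1 mM DTT, 1 uM T3, 5% DMSO; TRb LBD 0.6 uM, Texas Red SRC2 20 nM; FP after 5 hr.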
# TexasRed fluor – Texas Red fluorescence interference in TRb-SRC2 counter-screen; actives 0.29% (n = 280,000); Potency, µM (titrated, usually from 106 µM), for inactives: top-dose fluorescence change, negative = quenching; TRb/SRC2 Texas Red total fluorescence interference; active = well fitted curve in either direction with a large enough effect; inconclusive = small, poorly fitted or top-dose-only effect
#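 Human TRb ligand-binding domain at 0.6 uM with 20 nM Texas Red SRC2 peptide in Tris buffer containing 1 uM T3 and 5% DMSO, incubated with compound 5 h at ambient temperature. Total fluorescence (555/632 nm) calculated as parallel + 2 × perpendicular.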
# Tau fluor cs – counter-screen for tau fibril formation inhibitors; tau K18 P301L (four-repeat tau fragment) Alexa594 fluorescence, heparin fibrillization; Potency, µM (titrated, usually from 57.7 µM), for inactives: at the highest dose activity change, negative = decrease; actives 0.93% (n = 280,000); AID 1463; also: nearly all actives have a fitted effect of over 55% in size
#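 Human K18 P301L tau (15 uM unlabeled plus 0.24 uM Alexa 594-labeled, final) in 100 mM sodium acetate pH 7 was mixed with compound and 20 uM heparin and incubated 6 hr at 37 C.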
# Starred values were filed as active, the others as inactive; ? = inconclusive; / = no result given; ! = repeats disagree; [ ] = another dose, or the depositor's remark. Unless noted, calls follow the shape of the dose curve; as a rule, active = well fitted curve in the direction sought with a large enough effect; inconclusive = small, poorly fitted or top-dose-only effect, or another doubt; inactive = no such curve, though single readings can be large; an effect the other way counts as inactive or inconclusive. Unless noted, % is scaled to controls: 0 for no effect and ±100 for the full control effect; potency is read from the fitted curve at half-maximal effect.
SMILES,Tau FP inhib,Tau ThT inhib,JMJD2E inh,TRb SRC2 PPI,TexasRed fluor,Tau fluor cs
CCOc1nc(-c2ccc(C)cc2)ccc1-c1noc(-c2cccnc2)n1,1.7%,-14.6%,4.47µM*,-4.5%,-8.8%,-7.7%
O=C1c2c(O)ccc(O)c2C(=O)c2c(NCCNCCO)ccc(NCCNCCO)c21,?,8.91µM*,22.4µM*!,-17.9%,-9.6%,3.16µM*[quencher]
Nc1nc(N)c(S(=O)(=O)c2ccccc2)c(Nc2ccccc2)n1,?,8.8%,/,8.2%,-2.3%,-26.0%
CCN(CC)S(=O)(=O)c1ccc(/C=C/C(=O)Nc2cccc(F)c2)cc1,35.5µM*,?,-25.1%,-2.7%,-2.6%,?
CCNc1nc(N)nc(Oc2ccc(C(=O)OC)cc2)n1,-0.3%,-5.4%,7.4%,-1.4%,0.9%,1.9%
CCOc1ccccc1CN1CCN(Cc2cccc3c2OCO3)CC1CCO (configuration not stated),-13.2%,-11.6%,-0.8%,0.2%,3.2%,-11.2%
Cc1ccccc1CSc1nnc2[nH]c(=O)cc(-c3ccccc3)n12,7.5%,?,/,-0.5%,-0.3%,-3.9%
COC(=O)N/N=C/c1cn(CC(C)COc2ccccc2)c2ccccc12 (configuration not stated),?,?,3.3%,0.9%,-6.1%,14.1µM*[quencher]
COc1cccc(OCC(O)CN2CCC(CN3C(=O)c4cccc5cccc(c45)C3=O)CC2)c1 (configuration not stated),7.4%,-6.0%,?,1.1%,-1.5%,-9.0%
COc1ccccc1NC(=O)CSc1nnc(NC(=O)Nc2ccc(C)cc2)s1,15.8µM*,2.9%,/,-8.6%,0.0%,?
CCC(=O)C1=C(c2ccc(OC)c(OC)c2)N(C(=O)CC)n2c(nnc2-c2ccc(C)cc2)S1,-10.1%,-17.8%,/,-6.0%,-1.5%,-24.1%
C=C(C)COc1ccc(-c2n[nH]c(C)c2-c2ccc(OC)c(OC)c2)c(O)c1,-10.5%,-9.5%,?,4.1%,-0.5%,14.1µM*[quencher]
O=C(N/N=C/c1ccc(O)c(O)c1)c1ccc(CSc2cccc3cccnc23)cc1,11.7%,?,?,4.4%,-6.1%,22.4µM*[quencher]
CCCCC1=CC2=CC(=O)C(C)(OC(=O)CC)C(=O)C2=CN1Cc1ccco1 (configuration not stated),2.5%[11.6 µM],?,22.4µM*!,2.5%[11.2 µM],0.0%[11.2 µM],-11.7%[11.6 µM]
COc1ccc(CNC(=O)COC(=O)c2ccc(Br)cc2)cc1,-15.7%,-3.6%,4.6%,5.5%,-0.7%,-9.9%
COc1cc(C(=O)NCCNC(=O)C2CCCNC2=O)cc(OC)c1OC (configuration not stated),4.0%,-2.9%,17.8%,2.7%,-0.4%,-7.1%
CCOC(=O)C1=C(CNCc2ccc(Cl)cc2)NC(=O)NC1c1ccccc1 (configuration not stated),5.3%,-0.8%,/,2.9%,?,-0.2%
Cn1c(C(C#N)C(=O)c2sc3ccccc3c2Cl)nc2ccccc21 (configuration not stated),?,-8.1%,0.3%,-4.3%,-1.0%,-1.1%
Cc1cccc(-c2nc(SCC(=O)Nc3ccc4c(c3)OCCO4)c(-c3ccccc3)[nH]2)c1,2.0%,-13.8%,/,0.4%,-2.1%,8.91µM*[quencher]
CC1CCCN(C(=O)c2ccncc2)C1 (configuration not stated),5.3%,5.1%,12.7%,-4.5%,-6.4%,3.5%
NS(=O)(=O)c1ccc(Nc2nc(-c3ccc(O)cc3O)cs2)cc1,9.4%,6.31µM*,?,-24.7%,-14.7%,14.1µM*[quencher]
Oc1cccc(/C=N/N(Cc2ccccc2)c2ccccc2)c1,?,?,-21.9%,-3.7%,-3.3%,12.6µM*[quencher]
CC[n+]1c(/C=C2\Sc3ccccc3N2C)ccc2cccc(C)c21,?,20µM*,-21.9%,-4.2%,-1.6%,28.2%
CC(=O)C1=C(c2ccc(Cl)c(Cl)c2)N(C(C)=O)n2cnnc2S1,?,4.47µM*,/,-4.0%,-1.7%,?
O=C(O)c1ccc(O)c(O)c1,0.8%,?,?,-4.6%,-0.6%,-9.7%
SMILES,Tau FP inhib,Tau ThT inhib,JMJD2E inh,TRb SRC2 PPI,TexasRed fluor,Tau fluor cs
COc1ccc(Nc2ncc(C(=O)Nc3cccc(OC)c3)c3ccccc23)cc1,6.8%,?,/,3.8%,-3.0%,14.1µM*[quencher]
O=C(COC(=O)[C@H](Cc1c[nH]c2ccccc12)NC(=O)c1ccc(Cl)cc1)Nc1ccc2c(c1)OCO2,-13.7%,?,5.1%,-13.5%,0.7%,8.91µM*[quencher]
O=C(Nc1cccc2ccccc12)N1CC=C(c2ccccc2)CC1,-8.2%,-21.4%,?,1.2%,-2.1%,-14.8%
CO/N=C/c1ccc(Sc2ccccc2N)c([N+](=O)[O-])c1,4.6%,?,4.0%,10.9%,-1.1%,28.2µM*[quencher]
NC(=O)c1c(N)sc2c1CCCC2,?,22.4µM*,?,3.8%,-5.1%,-24.9%
COc1ccc(NC(=O)Cn2nnc(C(=O)Nc3ccccc3C)c2N)cc1,-2.0%,-6.5%,-3.8%,0.1%,0.6%,-3.1%
O=c1c(O[C@@H]2O[C@H](CO)[C@H](O)[C@H](O)[C@H]2O)c(-c2ccc(O)c(O)c2)oc2cc(O)cc(O)c12,-2.5%,?,1.78µM*,11.9%,-15.8%,-11.3%
O=C(O)c1ccc(N/N=C/c2ccc(-c3ccccc3)cc2)cc1,11.0%,8.91µM*,?,7.5%,-8.4%,15.8µM*[quencher]
COc1ccc2nc(SC)c(C#N)cc2c1,0.8%,2.1%,-5.3%,1.9%,0.2%,-2.0%
COc1ccc(CCNC(=O)C2CCN(c3nc4ccccc4nc3C(F)(F)F)CC2)cc1OC,-6.8%,-7.0%,/,10.4%,-0.6%,-10.5%
Oc1ccc(/C=N/NC(=S)Nc2cccnc2)cc1O,-4.5%,?,15.8µM*,-4.3%,-8.7%,-29.3%
O=C1c2c(O)cc(O)cc2O[C@H](c2ccc(O)c(O)c2)[C@@H]1O,2.4%,?,14.1µM*,1.3%,-5.9%,-25.9%
O=[N+]([O-])c1cccc(-c2nc(-c3cccs3)c(-c3cccs3)[nH]2)c1,5.9%,?,-9.0%,1.7%,-4.1%,11.2µM*[quencher]
Cc1cccc(N2C(=O)CC(N3CCOCC3)C2=O)c1 (configuration not stated),5.9%,-2.7%,3.0%,2.3%,-2.9%,6.1%
c1ccc(Nc2nnc(SCc3cccc4ccccc34)s2)cc1,-10.0%,-10.0%,-4.7%,4.8%,-0.1%,15.8µM*[quencher]
Cc1ccc(-c2nn(-c3ccccc3)cc2C(=O)Nc2ccc(C(=O)O)cc2)cc1,3.2%,11.5%,0.4%,1.4%,-3.3%,-9.9%
